# Compound activity (PubChem BioAssay)
# NPSR antagonist: qHTS Assay for Antagonists of the Neuropeptide S Receptor: cAMP Signal Transduction; Q6W5P4; CHO-NPSR cells, cAMP TR-FRET, antagonist mode; Potency, µM (top dose mostly 38.3 µM), hits mostly inhibitors; 220,000 tested, 1% active; AID 1461, 2008; note: nearly all actives have a fitted effect of over 50% in size
# Target sequence (Q6W5P4 whole entry, looked up): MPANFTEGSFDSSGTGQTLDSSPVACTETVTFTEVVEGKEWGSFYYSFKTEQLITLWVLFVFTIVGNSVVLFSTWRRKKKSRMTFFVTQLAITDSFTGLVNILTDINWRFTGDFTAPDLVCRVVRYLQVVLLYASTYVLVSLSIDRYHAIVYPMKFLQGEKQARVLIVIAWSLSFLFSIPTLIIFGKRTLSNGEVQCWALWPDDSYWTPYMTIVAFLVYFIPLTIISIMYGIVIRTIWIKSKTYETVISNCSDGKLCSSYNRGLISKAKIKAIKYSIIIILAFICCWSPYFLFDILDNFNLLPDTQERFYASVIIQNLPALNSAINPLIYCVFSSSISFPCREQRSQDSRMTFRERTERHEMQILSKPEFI
# PNC assembly inh: High Content Assay for Compounds that inhibit the Assembly of the Perinucleolar Compartment; PC3M PTB-GFP, PNC prevalence imaging, 16 h; stronger effect = lower value; activity change (PNC), negative = inhibition, % at 10 µM; 140,000 tested, 3.1% active;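 active = readout at or below -70, meaning at least 70% loss of cells showing the perinucleolar compartment, a nuclear body marking cancer cells; inconclusive = readout between -30 and a set limit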
#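 Read-out is percentage of cells bearing a perinucleolar compartment, from automated 20x imaging of fixed, Hoechst-stained PC3M PTB-GFP cells. Cells were seeded 4 h, then exposed 16 h to compound (23 nl of library stock) in duplicate plates.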
# HTT cytoprotect: qHTS Multiplex Assay to Identify Dual Action Probes in a Cell Model of Huntington: Cytoprotection (ATP). PC12 HTT-Q103 induced, cytoprotection, ATP luminescence, 40 h. Potency, µM (highest dose often 56.4 µM), usual class: activators. 230,000 tested, 0.14% active; note: nearly all actives have a fitted effect of over 45% in size
#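 Huntington model: PC12 line, ecdysone-inducible HTTQ103 exon1–GFP, tebufenozide 100 nM. Test articles in a dose series. Endpoint luminescence from cellular ATP.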
# HttQ103 aggreg: qHTS Multiplex Assay to Identify Dual Action Probes in a Cell Model of Huntington: Aggregate Formation (GFP). PC12 HttQ103-GFP aggregates, Acumen cytometry, 40 h. Potency, µM (highest dose often 46.1 µM), usual class: inhibitors. 220,000 tested, 1.1% active; note: nearly all actives have a fitted effect of over 60% in size
#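 Read-out: GFP aggregate count by laser scanning cytometer (488 nm excitation, 500-530 nm emission, 1–25 µm objects >6 SD above background). Cells: PC12, inducible HTTex1-Q103-GFP, 100 nM tebufenozide; compounds titrated.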
# 12-hLO inh: qHTS Assay for Inhibitors of 12-hLO (12-human lipoxygenase). Potency, µM (doses to about 57.1 µM), most hits filed as inhibitors. 150,000 tested, 0.12% active. Polyunsaturated fatty acid lipoxygenase ALOX12 (Homo sapiens), P18054. AID 1452, 2008. purified 12-hLO, xylenol orange hydroperoxide absorbance; note: nearly all actives have a fitted effect of over 55% in size
#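 Purified human 12hLO (150 nM), preincubated 15 min with compound, then 40 uM arachidonic acid for 30 min, room temperature, Hepes pH 7.0 with 0.01% Triton X-100. Hydroperoxide detected by ferrous iron/xylenol orange; 573/405 nm absorbance ratio gives reaction progress.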
# IMPase inh: qHTS Assay for Identifying the Cell-Membrane Permeable IMPase Inhibitors | inhibition (IP1 accumulation), % at 46.1 µM | CHO-M1 cells, IP1 accumulation, HTRF TR-FRET ratio | Inositol monophosphatase 1 (Rattus norvegicus), P97697 | 120,000 tested, under 10 active; active = well fitted curve in the direction sought with a large enough effect in the signal ratio, not every such curve was filed as active; inconclusive = small, poorly fitted or top-dose-only effect, or a change in a side signal; inactive = no such curve, though single readings can be large or run the other way; the % refers to the signal ratio;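 note: cells stimulated with carbachol in lithium chloride buffer; higher means more IMPase inhibition seen as more IP1 and lower FRET ratio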
# Target sequence (P97697 whole entry, looked up): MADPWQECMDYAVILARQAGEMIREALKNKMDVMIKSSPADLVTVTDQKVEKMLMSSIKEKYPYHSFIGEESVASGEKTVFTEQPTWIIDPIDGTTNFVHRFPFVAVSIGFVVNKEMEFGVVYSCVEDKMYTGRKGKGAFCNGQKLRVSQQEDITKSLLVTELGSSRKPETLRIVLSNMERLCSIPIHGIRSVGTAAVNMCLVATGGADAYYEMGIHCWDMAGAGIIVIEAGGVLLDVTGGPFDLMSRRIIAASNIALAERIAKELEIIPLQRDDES
#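 The IP-One HTRF competitive assay in carbachol-stimulated CHO-M1 cells quantifies cellular IP1. Compounds spanned up to 46 uM final, and activity is expressed as AC50 from concentration-response fits of the ratio and donor data.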
# Numbers stand for hits; n = inactive; u = inconclusive; x = not tested or not shown; ! = not active in a repeat; [ ] = remark or other dose. Shown are actives, neighbours in structure and some others; about 3.3% of the full set was active somewhere. Unless noted, calls come from the whole dose curve; as a rule, active = well fitted curve in the direction sought with a large enough effect; inconclusive = small, poorly fitted or top-dose-only effect, or another doubt; inactive = no such curve, though single readings can be large; an effect the other way counts as inactive or inconclusive.
SMILES,NPSR antagonist,PNC assembly inh,HTT cytoprotect,HttQ103 aggreg,12-hLO inh,IMPase inh
CC12CCC(c3n[nH]c(=S)nc31)C2(C)C (stereo not drawn),n,-113,x,u,n,x
CCCc1cc(=O)[nH]c(SCC(=O)N(C)CC(=O)Nc2ccc(C)cc2)n1,n,-115.1,n[10 µM],n,n,n
COc1ccc(NC(=O)N2CCC(O)(c3cccnc3)CC2)c(OC)c1,n,-82.4,n[10 µM],n,n,n
CCc1nc2nc(C)cc(Nc3ccc(OC)cc3OC)n2n1,x,x,x,x,x,n
C[C@@H](C(=O)NCc1nc2ccccc2[nH]1)[C@@H]1C[C@@]1(C)[C@@H](NC(=O)OCc1ccccc1)c1ccccc1,x,x,n,x,n,x
CC(=O)N1CCC2(CCN(Cc3cc(C(F)(F)F)cc(C(F)(F)F)c3)CC2)CC1,x,x,n,x,n,x
COCCCn1c(SCc2ccccc2)nc2cc(OC)c(OC)cc2c1=N,u,n,u,n,n,n
NCc1nnn(Cc2ccccc2)c1N,x,x,n[10 µM],x,n[11.4 µM],x
CC(C)CN(C(=O)CN1CCN(c2ccccc2O)CC1)c1c(N)n(CC(C)C)c(=O)[nH]c1=O,n,-86,n[0.074 µM],n,n,x
COc1cc(C(=O)OCCNC(=O)c2ccncc2)cc(OC)c1OC,n,-111,n[10 µM],n,n,n
O=c1cc(CSc2nnc(NC3CCCCC3)s2)nc2sccn12,n,x,n,n,x,x
Cc1c(N=Cc2c(O)n(Cc3ccco3)c(=O)c3ccccc23)c(=O)n(-c2ccccc2)n1C,n,-100.0!,n,u,n,n
CCNc1nc2c(c(=O)[nH]c(=O)n2C)n1CC(O)COc1ccc(Cl)cc1Cl (stereo not drawn),x,x,x,x,x,n
c1ccc2c(N3CCNCC3)nc(-c3ccoc3)nc2c1,x,x,n,x,n,x
CCCCCCCC/C=C/CCCCCCCCOP(=O)([O-])OCC[N+](C)(C)C,x,x,n,x,n,x
COCCCNC(=O)Cn1c(=O)n(CCCC(=O)NCc2ccc(C)cc2)c(=O)c2ccccc21,x,x,x,x,x,n
COc1ccccc1CN1CC2(CCN(S(C)(=O)=O)CC2)C1,x,x,n,x,n,x
O=C(O)c1cc(-c2ccc3cc4c(cc3c2)OCO4)nc2ccccc12,x,x,n[10 µM],x,n[11.4 µM],x
Cn1cc([N+](=O)[O-])c(C(=O)NCc2ccccc2)n1,n[7.67 µM],x,n[10 µM],n[9.22 µM],x,x
O=C(O/N=C(\c1ccccc1)c1ccccn1)c1ccc(Cl)c(Cl)c1,n,-107.1,n[10 µM],n,n,n
COCCN(CCOC)C(=O)COC(=O)c1cc([N+](=O)[O-])ccc1Cl,n,x,n[10 µM],n[9.22 µM],x,x
CC(C)(C)C(=O)NNC(=O)COc1ccc2ccccc2c1Br,n,x,n,n,x,x
O=C(NCc1cccnc1)/C(=C\c1ccc(-c2ccc(Cl)c(Cl)c2)o1)S(=O)(=O)c1ccccc1,13µM,-81,n[10 µM],u,n,n
COc1ccc(-n2c(Cc3cccn3C)nnc2SCC(=O)Nc2ccccc2F)cc1,n,-108.4,n[10 µM],n,n,n
CCOc1cc(C)c(Cl)cc1S(=O)(=O)n1cnc2ccccc21,n,-107,n[0.074 µM],u,n,n
SMILES,NPSR antagonist,PNC assembly inh,HTT cytoprotect,HttQ103 aggreg,12-hLO inh,IMPase inh
O=C(O)c1cc(-c2cccnc2)nc2ccc(Br)cc12,5.01µM,x,n,n,x,x
O=C1Nc2ccccc2Oc2cc([N+](=O)[O-])cc(Oc3ccccc3)c21,n,n,x,u,n,x
CCOC(=O)c1ccc(NC(=O)CN2C(=O)CSC2=O)cc1,u,-90.1,n,n[9.22 µM],n,n
Cn1c(=O)n(C)c2cc(NS(=O)(=O)c3ccc(C(C)(C)C)cc3)c(NCc3ccccc3)cc21,x,x,x,x,x,n
O=C(N/N=C/c1ccc([N+](=O)[O-])cc1)c1cccs1,n,x,n[10 µM],n[9.22 µM],x,x
CNC(=S)Nc1cccc2[nH]ncc12,n,n,n[10 µM],n,n,n
COC(=O)c1ccc(NC(=O)C2CCCN2S(=O)(=O)c2ccc(C)cc2)cc1 (stereo not drawn),n,-119,n[10 µM],n,n,n
CCCc1nc2c(=O)n(C)c(=O)nc-2n(C)n1,7.9µM,x,n,6.3µM,x,x
Cc1cc(C(=O)NCCCC(=O)O)c(C)o1,n,n,n,n,n,n
CCC(=O)Nc1cnc(NC(=O)c2cccc(F)c2)cc1C,n,-100,n[10 µM],n,n,n
CCOC(=O)C1OC1C(=O)NC(CC(C)C)C(=O)NCCC(C)C (stereo not drawn),x,x,n,x,x,x
COc1ccc(Nc2ncnc3ccccc23)cc1,n,u,n,11µM,n,n
COc1ccc(CN2CCN(Cc3ccon3)CC2CCO)c(C)c1C (stereo not drawn),n,x,n[10 µM],n[9.22 µM],x,x
CCOc1ccc2[nH]c(=O)c(CN(CCO)Cc3nnnn3CCc3ccccc3)cc2c1,n,-85.1,n[10 µM],n,n,n
CCC(NC(=O)Nc1nnc(C(F)(F)F)s1)(C(F)(F)F)C(F)(F)F,n,u,n,1.58µM,n,n
CN1CCN(C(=S)NCCc2ccccc2)CC1,n,-82,n[10 µM],n,n,n
COc1cccc(Nc2ncc3nc(CCc4ccccc4)c(=O)n(C)c3n2)c1,x,x,n,x,x,x
COc1ccc(NC(=O)C2CCN(Cc3cnn(-c4ccccc4)c3-n3cccc3)CC2)cc1OC,n,n,n,u,n,n
O=C1CCN(S(=O)(=O)c2ccc(Cl)cc2)CCN1,n,x,n[10 µM],n[9.22 µM],x,x
CN1CCC2(CC1)CCN(C(=O)c1ccncc1)CC2,x,x,u,x,n,x
CC(=C(CCOP(=O)(O)O)SC(=O)c1ccccc1)N(C=O)Cc1cnc(C)nc1N,x,x,n,n,n,n
C=CCNc1nc(Cl)ncc1F,n,-119,n[10 µM],n,n,n
CCOc1ccc(-n2c(SCC(=O)NCc3ccco3)nnc2-c2c[nH]c3ccccc23)cc1,13µM,u,n[10 µM],n,n,n
COc1cc(Cl)c(C)cc1NC(=O)CSc1cc(Cl)ccc1Cl,n,-119,n[10 µM],n,n,n
Cc1ccccc1NC(=O)CC1SCCNC1=O (stereo not drawn),n,-92,u,u,n,n
O=Cc1cn(-c2ccccc2)nc1-c1ccc2c(c1)OCCO2,n,u,n[10 µM],n,n,n
Cn1ncc2c(Nc3ccc(-c4ccccc4)cc3)ncnc21,n,-81.6,n,n,n,n
COc1cccc(-c2nnc(NC(=O)c3cccc(F)c3)o2)c1,n,x,n[10 µM],n[9.22 µM],x,x
O=C(CCl)Nc1cccc(-c2cnc3ccccc3n2)c1,n,u,n,25µM,n,n
